# Results from PubChem BioAssay (Tox21).
# Results filed as inconclusive are left out. Entries that show only a call come without a potency. A number with no mark means an inactive call. Active and inactive are the calls of the source. Calls follow the shape of the full dose curve.
# Biological target: Thyrotropin receptor (Homo sapiens) (UniProt P16473)
# Test: qHTS assay to identify small molecule agonists of the thyroid stimulating hormone receptor (TSHR) signaling pathway (AID 1224843); also: nearly all actives have a fitted effect of over 45% in size
# Settings: TSHR-HEK293 cells, cAMP HTRF, agonist mode, 30 min; series mostly up to 92.4 µM; activation: at the top concentration
# Description: National Center for Advancing Translational Sciences [NCATS]
# NIH Chemical Genomics Center [NCGC]
# U.S. Environmental Protection Agency [EPA]
# National Institutes of Environmental Health Sciences [NIEHS]
# National Toxicology Program [NTP]
# U.S. Food and Drug Administration [FDA]
# TSHR is the receptor for thyrotropin (thyroid stimulating hormone or TSH), a member of the glycoprotein hormone family. TSH is released by the anterior pituitary gland and is the main regulator of thyroid gland growth and development. Upon binding circulating thyrotropin, a G-protein signal cascade activates adenylyl cyclase and […] cAMP concentration is increased. cAMP is a key second messenger involved extensively in cellular signal transduction pathways associated with the majority of G-protein coupled receptors (GPCRs). The activation of these GPCRs by neurotransmitters, lipids, nucleotides, peptides and hormones results in the activation or the inhibition of plasma membrane-bound adenylate cyclase through heterotrimeric G-proteins. A cell-based TSHR assay was used to screen the Tox21 10K library for compounds that can modulate TSHR in agonist mode.
# Tox21 Assay Protocol Summary:
# TSHR-Hek293 cells were dispensed at 800 cells/4uL/well in 1536-well white plates using a Multidrop dispenser. […] The plates were incubated at room temperature for 30 min. 2.5 ul/well of cAMP-d2 and 2.5ul/well of anti-cAMP-cryptate was added respectively into the assay plates using a Flying Reagent Dispenser. After 1 hr incubation at room temperature, the fluorescence intensity in the plates was measured using an Envision plate reader. Each test compound was measured at 15 concentrations and in triplicates.
# Thyrotropin receptor (Homo sapiens), sequence (P16473 whole entry, looked up): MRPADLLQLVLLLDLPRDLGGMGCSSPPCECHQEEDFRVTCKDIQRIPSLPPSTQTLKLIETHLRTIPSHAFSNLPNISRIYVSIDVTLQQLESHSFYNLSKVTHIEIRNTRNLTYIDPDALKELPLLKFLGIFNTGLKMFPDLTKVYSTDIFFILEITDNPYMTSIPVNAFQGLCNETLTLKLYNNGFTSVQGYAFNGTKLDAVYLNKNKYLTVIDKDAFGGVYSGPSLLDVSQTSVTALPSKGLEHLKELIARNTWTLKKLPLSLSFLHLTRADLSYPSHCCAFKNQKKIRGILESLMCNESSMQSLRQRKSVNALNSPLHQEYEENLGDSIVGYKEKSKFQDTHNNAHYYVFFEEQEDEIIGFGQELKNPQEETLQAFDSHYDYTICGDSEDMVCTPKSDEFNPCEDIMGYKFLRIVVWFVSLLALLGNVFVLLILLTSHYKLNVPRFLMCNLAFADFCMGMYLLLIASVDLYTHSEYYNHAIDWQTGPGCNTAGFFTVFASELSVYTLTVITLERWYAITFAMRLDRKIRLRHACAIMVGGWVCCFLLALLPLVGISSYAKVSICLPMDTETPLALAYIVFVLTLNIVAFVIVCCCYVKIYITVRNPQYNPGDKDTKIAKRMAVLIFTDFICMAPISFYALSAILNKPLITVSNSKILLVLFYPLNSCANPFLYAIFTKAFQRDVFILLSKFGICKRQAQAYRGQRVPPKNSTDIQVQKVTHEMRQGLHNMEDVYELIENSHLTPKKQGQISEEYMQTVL
SMILES,Potency,activation [%]
CC(C)c1ccc(C(C)C)cc1,inactive,
O=C1CCCCCCCCCCC1,inactive,
CCCOC(=O)NCCCN(C)C,inactive,
OCCOCCOCCOCCOCCO,inactive,
Cc1ccccc1Cl,inactive,
Cc1cc(C)cc(O)c1,,-12.3
O=C(NCC1CCCCN1)c1cc(OCC(F)(F)F)ccc1OCC(F)(F)F (stereo not given),inactive,
CC/C(C)=N/O,inactive,
Cc1ccncc1,inactive,
CC(=O)OC/C=C(\C)CCC=C(C)C,inactive,
CC(CN1c2ccccc2Sc2ccccc21)N(C)C (stereo not given),inactive,
Cc1ncc(CO)c(CO)c1O,inactive,
CC1(C)[C@@H](O[C@H]2O[C@H](C(=O)O)[C@@H](O)[C@H](O)[C@H]2O[C@@H]2O[C@H](C(=O)O)[C@@H](O)[C@H](O)[C@H]2O)CC[C@]2(C)[C@H]3C(=O)C=C4[C@@H]5C[C@@](C)(C(=O)O)CC[C@]5(C)CC[C@@]4(C)[C@]3(C)CC[C@@H]12,inactive,
CCn1cc(C(=O)O)c(=O)c2cc3c(cc21)OCO3,inactive,
COCN(COC)c1nc(N(COC)COC)nc(N(COC)COC)n1,inactive,
COc1ccc(N)c(OC)c1,inactive,
OCC(O)CS (stereo not given),inactive,
CC(=O)Nc1ccc(CC(=O)O)cc1,inactive,
CCCCCCC(=O)O,inactive,
O=c1n(CCCN2CCN(c3cccc(Cl)c3)CC2)nc2ccccn12,inactive,

SMILES,Potency,activation [%]
COC(=O)OC,inactive,
Cc1cc(C)c(O)c(C)c1,inactive,
Nc1cccc(C(F)(F)F)c1,inactive,
CCCCCCCCCCCCCC(=O)O,,-0.0295
Cc1cc(CC(=O)O)n(C)c1C(=O)c1ccc(Cl)cc1,inactive,
C=CC(C)(C)C,inactive,
NC(N)=S,inactive,
O=[N+]([O-])c1cc(C(F)(F)F)ccc1Cl,inactive,
CC/C=C(\C(=O)N[C@@H]1C(=O)N2C(C(=O)OCOC(=O)C(C)(C)C)=C(COC(N)=O)CS[C@H]12)c1csc(N)n1,inactive,
O=C(O)Cc1c[nH]c2ccccc12,inactive,
O=C(c1ccccc1)c1ccc(O)c(O)c1O,inactive,
Cc1ccccc1C=O,inactive,
CS(=O)(=O)c1ccc(Cl)cc1,inactive,
CC(O)CNCC(C)O (stereo not given),inactive,
NC1CCCCC1N (stereo not given),inactive,
CC(C)(CO)CO,inactive,
O=C1O[C@H]([C@H](O)CO)C(O)=C1O,inactive,
OCC(CO)(CO)CO,inactive,
Cc1ccc(Cl)cc1,inactive,
Brc1ccc(Oc2ccc(Br)cc2)cc1,inactive,
